Assay [1] has as its system HeLa. The assay can be described thus: Primary qHTS to identify gynecologic anti-cancer compounds using libraries of approved drugs and bioactive compounds (AID 1345084). Also: nearly all actives have a fitted effect of over 55% in size. The note with it: Gynecologic cancer cell panel viability, ATPlite luminescence, 48 h; series mostly up to 57.5 µM. The procedure, abridged:
(§1)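 Cell viability after 48 h drug treatment, ATPlite luminescence readout; five doses.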
A general note: Quantitative high-throughput screening tests each substance at several concentrations.

Assay [2] has as its system Hek293T. The assay is described as above. Conditions: Gynecologic cancer cell panel viability, ATPlite luminescence, 48 h, control line for the selectivity index; series mostly up to 57.5 µM. The essentials:
as §1
On the technique in general: In ATP-based viability assays light output follows the ATP content of the culture.

Assay [3] concerns JEG-3. The description is as above. The note with it: Gynecologic cancer cell panel viability, ATPlite luminescence, 48 h; series mostly up to 57.5 µM. The essentials:
as §1

The subject of assay [4] is OV90. Described as above. Conditions: Gynecologic cancer cell panel viability, ATPlite luminescence, 48 h; series mostly up to 57.5 µM. The procedure, abridged:
as §1

For assay [5], the system named is PA-1. The assay is described as above. Conditions: Gynecologic cancer cell panel viability, ATPlite luminescence, 48 h; series mostly up to 57.5 µM. The procedure, abridged:
as §1

Assay [6] relates to SKOV3. The description is as above. The note with it: Gynecologic cancer cell panel viability, ATPlite luminescence, 48 h; series mostly up to 57.5 µM. The essentials: as §1
Assay [7] has as its system Tov-21-G. The assay is described as above. Conditions: Gynecologic cancer cell panel viability, ATPlite luminescence, 48 h; series mostly up to 57.5 µM. The procedure, abridged: as §1
For assay [8], the system named is Tov112D. The description is as above. Conditions: Gynecologic cancer cell panel viability, ATPlite luminescence, 48 h; series mostly up to 57.5 µM. The procedure, abridged:
as §1

Assay [9] in a line: Drug repurposing screens with cells derived from glioblastoma tumor samples (AID 1345199). Also: nearly all actives have a fitted effect of over 40% in size. Also: potency is read from the fitted curve at half-maximal effect. Conditions: GBM patient neurospheres viability, ATP luminescence, 48 h. The essentials:
(§2)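 Primary testing used CD133+ neurospheres from four GBM patients, seven concentrations, 48 h exposure and ATP-based viability; confirmation added three slower-growing patient lines.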

For assay [10], the system named is astro. The assay is described as above. Conditions: viability, ATP luminescence, 48 h; series mostly up to 45.9 µM. The procedure, abridged:
as §2

Where [11] appears, read: at 45.9 µM (top of the series), tumour line B.
Where [12] appears, read: at 45.9 µM (top of the series), tumour line D.
[13] abbreviates: at 46.1 µM (top of the series), tumour line C.
The mark [14] stands for this setting: at 46 µM (top of the series), tumour line A.
[15] abbreviates: at 20 µM (top of the series), tumour line C.
The mark [16] stands for this setting: at 21.2 µM (top of the series), tumour line B.
Setting [17] is: at 21.2 µM (top of the series), tumour line D.
[18] abbreviates: at 21.3 µM (top of the series), tumour line A.

Where “and” joins values, the source holds several entries; their conditions need not be identical. Equal entries are not always repeated. Inconclusive results are not listed. Values without a mark were called inactive. Calls of active or inactive are those of the source. Calls follow the shape of the dose curve; as a rule, active = well fitted curve in the direction sought with a large enough effect; inconclusive = small, poorly fitted or top-dose-only effect, or another doubt; inactive = no such curve, though single readings can be large; an effect the other way counts as inactive or inconclusive.

Drawing on PubChem BioAssay (NCATS), this text covers Potency and activity, negative = cell killing for 14 compounds.
% is scaled to controls: 0 for no effect and ±100 for the full control effect.

Take `c1ccc(CNCCNCc2ccccc2)cc1`: the Potency result in assay [1], in assay [2], in [3], in assay [4], in assay [5] and in assay [6] was “inactive” each time. Moreover, the Potency entry in assay [7], in [8] and in assay [10] was “inactive” throughout. Further, the activity, negative = cell killing in assay [9] (setting [11]) was -9.72%; in assay [9] (setting [12]), -12.2%; in [9] (setting [13]), -25.1%. Besides, the Potency in assay [9] (tumour line A) was 22.4 µM (active).

For the compound `CC(C)(Oc1ccc(Cl)cc1)C(=O)O`, the Potency result in assay [1], in assay [2], in assay [3], in [4], in assay [5] and in [6] was “inactive” throughout. Also, the Potency result in [7], in [8] and in assay [10] was “inactive” in each case. Moreover, the activity, negative = cell killing in assay [9] (setting [11]) was -11.3%; in [9] (setting [12]), 2.87%; in [9] (setting [14]), -14.8%; in [9] (setting [13]) it was -3.07%.

Consider `CC1(C)O[C@@H]2C[C@H]3[C@@H]4C[C@H](F)C5=CC(=O)C=C[C@]5(C)[C@H]4[C@@H](O)C[C@]3(C)[C@]2(C(=O)CO)O1`, for which the Potency entry in [1], in assay [2], in assay [3], in assay [4], in assay [5] and in assay [6] was “inactive” throughout. Also, the Potency result in [7], in [8] and in [10] was “inactive” each time. The activity, negative = cell killing is 3.76% in [9] (setting [15]), 2.57% in assay [9] (setting [16]), -8.48% in assay [9] (setting [17]) and 19% in assay [9] (setting [18]).

Consider `O=C1OC2(c3ccc(O)cc3Oc3cc(O)ccc32)c2ccccc21`, for which the Potency entry in [1], in assay [2], in assay [3], in [4], in assay [5] and in assay [6] was “inactive” throughout. For the same compound, the Potency result in assay [7], in assay [8] and in assay [10] was “inactive” in each case. The activity, negative = cell killing in [9] (setting [11]) is -8.7% and -8.22%; in assay [9] (setting [12]) it was -3.66% and -8.86%; in assay [9] (setting [14]) it was -6.74%; in [9] (setting [13]), 11.7% and -10.7%.

In the case of `CCCC(=O)O[C@]1(C(=O)CO)CC[C@H]2[C@@H]3CCC4=CC(=O)CC[C@]4(C)[C@H]3[C@@H](O)C[C@@]21C`, the Potency entry in [1], in [2], in assay [3], in assay [4], in [5] and in [6] was “inactive” in each case. The Potency entry in assay [7], in assay [8] and in [10] was “inactive” each time. For the same compound, the activity, negative = cell killing in assay [9] (setting [11]) was 1.95%; in assay [9] (setting [12]), -21.3%; in assay [9] (setting [14]), -2.7%; in assay [9] (setting [13]), 6.32%.

With `C[C@]12C=CC(=O)C=C1[C@@H](F)C[C@@H]1[C@@H]2[C@@H](O)C[C@@]2(C)[C@H]1CC[C@]2(O)C(=O)CO`, the Potency entry in assay [1], in [2], in assay [3], in [4], in assay [5] and in assay [6] was “inactive” throughout. The Potency entry in assay [7], in assay [8] and in assay [10] was “inactive” in each case. For the same compound, the activity, negative = cell killing in assay [9] (setting [11]) is -7.25% and -6.51%; in [9] (setting [12]), -13.8% and -3.47%; in assay [9] (setting [14]), -18%; in [9] (setting [13]), -19.6% and -9.59%.

As for `C[C@H]1[C@H](NC(=O)/C(=N/OC(C)(C)C(=O)O)c2csc(N)n2)C(=O)N1S(=O)(=O)O` (stereo in doubt), the Potency entry in assay [1], in assay [2], in assay [3], in assay [4], in assay [5] and in [6] was “inactive” throughout. Further, the Potency entry in assay [7], in assay [8] and in [10] was “inactive” each time. Besides, the activity, negative = cell killing in assay [9] (setting [15]) was -1.55%; in [9] (setting [16]) it was -2.78%; in assay [9] (setting [17]), 9.37%; in assay [9] (setting [18]) it was -17.3%.

Take `C/C=C/c1ccc(OC)cc1`: the Potency entry in assay [1], in assay [2], in [3], in [4], in assay [5] and in [6] was “inactive” in each case. In addition, the Potency entry in [7], in assay [8] and in assay [10] was “inactive” in each case. The activity, negative = cell killing in [9] (setting [11]) is -1.8%; in [9] (setting [12]), 3.04%; in assay [9] (setting [14]), -17.3%; in assay [9] (setting [13]), 0.347%.

Consider `CCOC(=O)n1ccn(C)c1=S`, for which the Potency result in assay [1], in [2], in assay [3], in [4], in assay [5] and in assay [6] was “inactive” each time. For the same compound, the Potency result in assay [7], in [8] and in [10] was “inactive” throughout. Further, the activity, negative = cell killing in assay [9] (setting [15]) is 6.23%; in assay [9] (setting [16]), -8.85%; in assay [9] (setting [17]) it was 1.59%; in [9] (setting [18]), -18.4%.

In the case of `CC1(C)OC[C@@H](COC(=O)CCc2ccc(OC[C@@H](O)CNCCNC(=O)N3CCOCC3)cc2)O1`, the Potency result in [1], in assay [2], in assay [3], in assay [4], in assay [5] and in [6] was “inactive” in each case. The Potency entry in [7], in [8] and in [10] was “inactive” throughout. Moreover, the activity, negative = cell killing in assay [9] (setting [11]) was -1.97% and -1.33%; in [9] (setting [12]), -8.36% and -5.13%; in [9] (setting [13]) it was 1.06% and -5.37%.

For `Cc1ccnc(NS(=O)(=O)c2ccc(N)cc2)n1`, the Potency entry in [1], in [2], in [3], in assay [4], in assay [5] and in [6] was “inactive” throughout. The Potency result in assay [7], in assay [8] and in assay [10] was “inactive” throughout. Besides, the activity, negative = cell killing in assay [9] (setting [15]) is -10.2%; in assay [9] (setting [16]), -5.77%; in assay [9] (setting [17]) it was -5.49%; in [9] (setting [18]), -16.8%.

As for `CN(C)CCOc1ccccc1Cc1ccccc1`, the Potency entry in assay [1], in assay [2], in [3], in assay [4], in [5] and in [6] was “inactive” each time. Further, the Potency entry in [7], in [8] and in [10] was “inactive” throughout. Moreover, the activity, negative = cell killing was -0.223% in [9] (setting [11]), -22.7% in [9] (setting [12]) and -17.3% in assay [9] (setting [13]).

Take `Cc1ccc(C(=O)C(C)CN2CCCCC2)cc1` (centres undefined): the Potency result in [1], in assay [2], in [3], in assay [4], in [5] and in assay [6] was “inactive” each time. Moreover, the Potency result in [7], in assay [8] and in [10] was “inactive” throughout. The activity, negative = cell killing is -5.6% and -9.58% in assay [9] (setting [11]); -3.01% and -24.6% in assay [9] (setting [12]); 4.06% and 1.53% in assay [9] (setting [13]).

In the case of `CC(=O)OCC(=O)[C@@]12N=C(C)O[C@@H]1C[C@H]1[C@@H]3CCC4=CC(=O)C=C[C@]4(C)[C@H]3[C@@H](O)C[C@@]12C`, the Potency result in [1], in assay [2], in [3], in assay [4], in assay [5] and in [6] was “inactive” each time. Also, the Potency entry in assay [7], in [8] and in assay [10] was “inactive” each time. Besides, the activity, negative = cell killing in [9] (setting [11]) was -9.58%; in [9] (setting [12]), -6.5%; in assay [9] (setting [14]) it was -6.46%; in assay [9] (setting [13]), -22.2%.
